# Source: PMC5540273 (PLoS ONE, 2017)
# What was measured:
# Conditions in all cases: concentration: 1 μM, replicates: in singlicate; n = 1
# HUNK = tested on: HUNK
# ICK = tested on: ICK
# IGF1R = tested on: IGF1R
# IKK-alpha = tested on: T1, IKK-alpha
# T1 construct: gene CHUK
# IKK-beta = tested on: T2, IKK-beta
# T2 construct: gene IKBKB
# IKK-epsilon = tested on: T3, IKK-epsilon
# T3 construct: gene IKBKE
# INSRR = tested on: INSRR
# INSR = tested on: INSR
# IRAK1 = tested on: IRAK1
# IRAK3 = tested on: IRAK3
# 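Further: KINOMEscan kinase panel screen.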
SMILES,%Inh (HUNK) [%],%Inh (ICK) [%],%Inh (IGF1R) [%],%Inh (IKK-alpha) [%],%Inh (IKK-beta) [%],%Inh (IKK-epsilon) [%],%Inh (INSRR) [%],%Inh (INSR) [%],%Inh (IRAK1) [%],%Inh (IRAK3) [%]
Cc1ccc(C(=O)Nc2ccc(Nc3ccnc4cc(-c5ccccn5)ccc34)cc2O)cc1.Cl [GW440146],23,0,18,0,0,16,0,1,28,3
COc1ccc(Nc2nccc(NCCNC(=O)Nc3ccccc3F)n2)cc1 [GSK1379901],9,0,10,0,11,12,0,0,36,8
Cc1cccc(-c2cc(Nc3ccncc3)c3ccccc3n2)n1 [GSK223675],0,11,0,0,0,36,0,14,15,0
CN(C)CCN(C)C(=O)c1cc(-c2ccncc2)c(-c2ccc(Cl)c(O)c2)o1.Cl.Cl [SB-710397],38,10,7,44,35,34,0,0,56,0
COc1cc2nccc(Nc3ccc(NC(=O)c4ccc(C)cc4)c(O)c3)c2cc1OC.Cl [GW440132],28,0,0,0,3,0,0,0,0,14
COc1ccc(C2=C(Nc3cccc(C(=O)O)c3)C(=O)NC2=O)cc1 [SB-390765],19,29,0,16,23,3,4,13,28,0
O=C(Nc1ccccc1)Nc1cccc(Oc2ccc3nccn3n2)c1,18,0,0,7,0,0,0,0,9,1
Cc1c(Cn2ccn3c(=O)cc(N4CCOCC4)nc23)cccc1C(F)(F)F [GSK2289044],29,0,0,0,0,3,0,0,0,4
CC(C)(C)c1ccc(C(=O)Nc2cn3cc(Cl)ccc3n2)cc1,43,0,0,0,100,0,0,0,0,23
Nc1nc(-c2nccs2)c(-c2ccnc3ccccc23)s1 [GW693542],23,0,10,0,9,31,0,0,18,7
Cc1ccc(-c2cc(-c3c[nH]nc3-c3ccccn3)ccn2)cc1 [GW684088],1,0,36,0,0,9,0,0,0,7
O=C(Nc1n[nH]c2cc(-c3cccc(F)c3F)ccc12)C1CC1 [SB-733894],0,22,0,0,5,11,0,41,0,10
CC(=O)Nc1nc2cnc(Nc3cc(NC(=O)c4cccc(CCC#N)c4)ccc3C)nc2s1,0,0,0,10,0,33,0,34,19,21
Cn1cncc1-c1ccc2ncnc(Nc3ccc(OCc4ccccc4)cc3)c2c1 [GW320571],0,0,24,0,0,0,22,3,11,3
CS(=O)(=O)c1ccc(-c2c(-c3ncn[nH]3)sc(N3CCOCC3)c2C#N)cc1,0,0,7,36,29,24,15,0,0,100
Cc1cccc(-c2nc(Nc3ccncc3)c3ccccc3n2)n1 [GW855857],0,0,0,0,0,0,0,7,0,21
Cc1cccc(-c2nc(C)cc(Nc3ccncc3)n2)n1 [GSK257997],7,0,5,0,13,12,0,3,0,0
